Values joined by “and” are separate entries in the source; they are usually repeats but may differ in a detail not shown here. Equal values may be shown once. Records with an inconclusive call do not appear. Where a call stands in place of a potency, no number is given. Unmarked numbers belong to inactive results. Active and inactive are the calls of the source. Calls come from the whole dose curve; as a rule, active = well fitted curve in the direction sought with a large enough effect in the repeat runs; inconclusive = weak or mixed curves; inactive = no such curve, though single readings can be large; an effect the other way counts as inactive or inconclusive.
What was measured:
[1] = target: Nuclear receptor subfamily 1 group I member 2 (Rattus norvegicus) (UniProt Q9R1A7); test: Rat pregnane X receptor (rPXR) activation by small molecules, qHTS assay (AID 1346983); details: rPXR luciferase reporter cells, One-Glo luminescence, 24 h; max activation: stronger effect = higher value; note: nearly all actives have a fitted effect of over 20% in size
Summary of the method: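 Cell-based rPXR activation assay: rPXR cells, 2,000 per well, rested 5hr at 37 C, then exposed to compounds in DMSO for 24 hr at 37 C. Luciferase activity read by One-Glo luminescence after 30 min at room temperature.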

[2] = target: Nuclear receptor subfamily 1 group I member 2 (Homo sapiens) (UniProt O75469); test: CYP3A4 induction through human pregnane X receptor (PXR) by small molecules, qHTS assay (AID 1346984); details: DPX-2 HepG2 PXR, CYP3A4-luciferin luminescence, 24 h; series mostly up to 46.1 µM; note: nearly all actives have a fitted effect of over 40% in size
Summary of the method: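 After 24 h at 37C with compound, DPX-2 cells (HepG2, co-transfected PXR response element and CYP3A4 promoter-luciferase) got 3uM final P450-Glo Luciferin-IPA for 3 h; One-Glo luminescence followed.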

[3] = target: Nuclear receptor subfamily 1 group I member 2 (Homo sapiens) (UniProt O75469); test: Human pregnane X receptor (PXR) activation by small molecules, qHTS assay (AID 1346985); details: DPX-2 HepG2 CYP3A4-luciferase, 24 h; series mostly up to 38.3 µM; note: nearly all actives have a fitted effect of over 40% in size
Summary of the method: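 DPX-2 cells (HepG2 co-transfected with a PXR response element and a CYP3A4-promoter luciferase construct) were seeded at 2,000 per well, rested 5 hr at 37C, then exposed to DMSO-dissolved compounds for 24 hr. Activation was read as luciferase luminescence.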

Chain of Nuclear receptor subfamily 1 group I member 2 (Rattus norvegicus) (Q9R1A7 whole entry, looked up): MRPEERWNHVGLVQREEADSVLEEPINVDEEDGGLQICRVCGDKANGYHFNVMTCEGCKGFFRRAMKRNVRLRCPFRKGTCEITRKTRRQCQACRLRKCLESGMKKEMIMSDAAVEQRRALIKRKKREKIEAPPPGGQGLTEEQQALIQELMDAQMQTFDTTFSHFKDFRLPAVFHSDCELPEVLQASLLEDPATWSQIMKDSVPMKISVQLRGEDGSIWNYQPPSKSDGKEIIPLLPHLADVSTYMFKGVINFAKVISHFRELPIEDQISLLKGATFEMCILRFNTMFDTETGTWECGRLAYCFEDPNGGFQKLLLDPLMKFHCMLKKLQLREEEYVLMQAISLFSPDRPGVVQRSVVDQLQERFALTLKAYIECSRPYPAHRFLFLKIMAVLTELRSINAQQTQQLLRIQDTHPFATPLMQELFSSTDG

SMILES | max activation [1] | Potency [2] | Potency [3]
CO/N=C(\C(=O)N[C@@H]1C(=O)N2C(C(=O)[O-])=C(C[n+]3ccc(N)n3CCO)CS[C@H]12)c1csc(N)n1 | -1.9% | inactive | inactive
Oc1ccc(Cl)c2c1CCC2 | 0.0185% | inactive | inactive
O=C(O)/C=C/C(O)c1ccc(Cl)cc1 (centres undefined) | -1.46% | inactive | inactive
CO[C@H](C(=O)[C@@H](O)[C@@H](C)O)C1Cc2cc3cc(O[C@H]4C[C@@H](O[C@H]5C[C@@H](O)[C@H](O)[C@@H](C)O5)[C@@H](O)[C@@H](C)O4)c(C)c(O)c3c(O)c2C(=O)[C@H]1O[C@H]1C[C@@H](O[C@H]2C[C@@H](O[C@H]3C[C@](C)(O)[C@H](O)[C@@H](C)O3)[C@H](O)[C@@H](C)O2)[C@H](O)[C@@H](C)O1 (some centres undefined) | -17.7% | inactive | inactive
CC[C@@H](C)[C@H](N)C(=O)O | -3.95% | inactive | inactive
CO[C@H]1C[C@@H]2CC[C@@H](C)[C@@](O)(O2)C(=O)C(=O)N2CCCC[C@H]2C(=O)O[C@H]([C@H](C)C[C@@H]2CC[C@@H](O)[C@H](OC)C2)CC(=O)[C@H](C)C=C(C)[C@@H](O)[C@@H](OC)C(=O)[C@H](C)C[C@H](C)/C=C/C=CC=C1C | -10.6% and -9.93% | inactive | inactive
CC(C)NCC1CCc2cc(CO)c([N+](=O)[O-])cc2N1 (centres undefined) | -0.344% | inactive | inactive
NC(=O)[C@@H]1C[C@]2(NC(=O)NC2=O)c2cc(F)ccc2O1 | -1.76% | inactive | inactive
NC[C@H]1O[C@H](O[C@H]2[C@H](O)[C@@H](O[C@H]3O[C@H](CO)[C@@H](O)[C@H](N)[C@H]3O)[C@H](N)C[C@@H]2N)[C@H](N)C[C@@H]1O | 7.07% | inactive | inactive
CCCCCCCCCCCCCCCCCCOCC(COP(=O)([O-])OCC[N+](C)(C)C)OC (centres undefined) | -1.53% | inactive | inactive
CCN(CC)C(=O)c1cccnc1 | -3.83% | inactive | inactive
CC(=O)OCC(=O)[C@@]1(O)CC[C@H]2[C@@H]3CCC4=CC(=O)CC[C@]4(C)C3=CC[C@@]21C | -1.67% | inactive | inactive
Cc1c(N)nc([C@H](CC(N)=O)NC[C@H](N)C(N)=O)nc1C(=O)N[C@H](C(=O)N[C@H](C)[C@@H](O)[C@H](C)C(=O)N[C@H](C(=O)NCCc1nc(-c2nc(C(=O)NCCCCN=C(N)N)cs2)cs1)[C@@H](C)O)[C@@H](O[C@@H]1O[C@@H](CO)[C@@H](O)[C@H](O)[C@@H]1O[C@H]1O[C@H](CO)[C@@H](O)[C@H](OC(N)=O)[C@@H]1O)c1cnc[nH]1 | -0.9% | inactive | inactive
Cc1cnc(C(=O)O)c[n+]1[O-] | -2.61% and 6.98% and -0.594% | inactive | inactive
CO/N=C(\C(=O)N[C@@H]1C(=O)N2C(C(=O)O)=C(C[N+]3(C)CCCC3)CS[C@H]12)c1csc(N)n1 | -0.506% | inactive | inactive
C[Se]CC[C@H](N)C(=O)O | -6.85% |  | inactive
COC1[C@@H](O[C@@H]2O[C@H](C)[C@@H](O[C@H]3C[C@@](C)(O)[C@H](OC(=O)CC(C)C)[C@H](C)O3)[C@H](N(C)C)[C@H]2O)[C@@H](CC=O)C[C@@H](C)[C@@H](O)/C=C/C=C/C[C@@H](C)OC(=O)C[C@H]1OC(C)=O (some centres undefined) | -1.32% |  | inactive
C(=C\c1ccncc1)/c1ccccc1 |  | inactive | inactive
CC(C)c1ncc([N+](=O)[O-])n1C | -4.41% |  | inactive
CC1(C)S[C@@H]2[C@H](NC(=O)[C@@H](NC(=O)N3CCNC3=O)c3ccccc3)C(=O)N2[C@H]1C(=O)O | -1.76% |  | inactive
CC(C)(C)C(=O)OCC(=O)[C@H]1CC[C@H]2[C@@H]3CCC4=CC(=O)CC[C@]4(C)[C@H]3CC[C@]12C | -6.33% |  | inactive
Cc1cc(=O)c(C(=O)N[C@@H](C(=O)N[C@@H]2C(=O)N3C(C(=O)O)=C(CSc4nnnn4C)CS[C@H]23)c2ccc(O)cc2)c[nH]1 | -0.22% |  | inactive

Reference: PubChem BioAssay (Tox21)
